Records with an inconclusive call do not appear. Activity calls are given as the source filed them. The call rests on the fitted dose curve; in most records, active means well fitted inhibition curve with a large enough effect; inconclusive means small, poorly fitted or top-dose-only effect; inactive means no such curve, though single readings can be large or run the other way.
On the % scale 0 is the no-effect control and ±100 the full control effect; potency means the concentration at half of the fitted maximal effect.

Cytochrome P450 3A4 (Homo sapiens), sequence (P08684 whole entry, looked up): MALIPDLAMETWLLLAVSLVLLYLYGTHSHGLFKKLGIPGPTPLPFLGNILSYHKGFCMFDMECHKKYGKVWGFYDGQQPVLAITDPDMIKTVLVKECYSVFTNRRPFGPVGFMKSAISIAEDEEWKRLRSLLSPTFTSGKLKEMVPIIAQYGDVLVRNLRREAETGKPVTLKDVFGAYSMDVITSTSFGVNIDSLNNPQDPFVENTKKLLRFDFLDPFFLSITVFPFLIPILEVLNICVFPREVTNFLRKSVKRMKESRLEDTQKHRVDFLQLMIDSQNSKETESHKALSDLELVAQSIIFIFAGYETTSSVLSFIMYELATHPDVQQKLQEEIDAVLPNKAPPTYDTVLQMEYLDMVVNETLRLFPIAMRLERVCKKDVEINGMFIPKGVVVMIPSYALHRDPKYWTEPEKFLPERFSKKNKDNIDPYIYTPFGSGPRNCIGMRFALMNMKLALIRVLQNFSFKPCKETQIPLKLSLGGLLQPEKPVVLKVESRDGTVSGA

This assay has as its target Cytochrome P450 3A4 (Homo sapiens) (UniProt P08684). As to the kind of experiment: qHTS Assay for Inhibitors and Substrates of Cytochrome P450 3A4 (AID 884). Further: nearly all actives have a fitted effect of over 50% in size. Particulars: recombinant CYP3A4, Luciferin-PPXE luminescence; series mostly up to 57.1 µM; activity change, negative = inhibition: at the top concentration. The method, boiled down:
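20 nM human CYP3A4 with 25 uM Luciferin-PPXE (at KM) in 200 mM KPO4, preincubated 10 min with compound; NADPH regeneration started a 60 min RT reaction. Luciferin detected by luminescence, normalized to 57 uM ketoconazole as full inhibition.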
(In general: In qHTS, concentration-response curves come from the screen itself.)
Consider `Cc1ccc(B(O)O)cc1`, for which the “activity change, negative = inhibition” value was -24.1% (inactive).

In the case of `CC(C)Cn1c(N)c(C(=O)COC(=O)c2cc(-c3ccccc3)nc3ccccc23)c(=O)n(C)c1=O`, the “activity change, negative = inhibition” value is 1.1% (inactive).

For the molecule `FC(F)(F)c1ccc(CN2C[C@@H]3C(c4ccccc4)C4(c5cccnc5)CC3(C4)[C@H]2c2ccccc2)cc1` (some centres undefined), the Potency was 15.8 µM (active).

Consider `O=C(O)c1cc(C(F)(F)F)nc2c(C(F)(F)F)cccc12`, for which the “activity change, negative = inhibition” value is -26% (inactive).

As for `CN(C)c1ccc(CNC(=O)[C@@]2(C)C=C[C@@H](Cc3ccccc3)N2C)cc1`, the “activity change, negative = inhibition” value is -79.9% (inactive).

As to `Cn1c(N)cc(=O)n(Cc2ccccc2)c1=O`, the “activity change, negative = inhibition” value is -42.5% (inactive).

For the molecule `CCC1=C2CC[C@H]3C(=O)NC(=O)[C@H]3[C@H]2[C@@]2(C)C(=NCC(=O)OC)OC(=O)N2C1=O`, the “activity change, negative = inhibition” value is -14.8% (inactive).

In the case of `CC(=O)c1ccsc1B(O)O`, the “activity change, negative = inhibition” value is -20.8% (inactive).

Regarding `COC(=O)c1ccc(CN2[C@H](C(=O)OC)C[C@@]3(O)[C@@H](O)[C@@H](O)[C@@H](O)C[C@@H]23)cc1`, the “activity change, negative = inhibition” value was -18.1% (inactive).

In the case of `O=C(O)/C=C/c1cccc(B(O)O)c1`, the “activity change, negative = inhibition” value is -21.7% (inactive).

In the case of `N#Cc1ccc(C23CC4(C2)[C@H](CN(Cc2ccc(-c5ccccc5)cc2)[C@@H]4c2ccccc2)C3c2ccc(C(F)(F)F)cc2)cc1` (some centres undefined), the “activity change, negative = inhibition” value was -25% (inactive).

For the molecule `O=C(Nc1cc(NC(=O)c2ccccc2)c(C(=O)O)cc1C(=O)O)c1ccccc1`, the “activity change, negative = inhibition” value is -14% (inactive).

`O=C1[C@H]2[C@H]3[C@H](O)[C@H](O)C/C(=N/OC[C@@H](O)COCc4ccco4)[C@@H]3CC[C@@H]2C(=O)N1Cc1ccc2c(c1)OCO2`: the Potency was 3.16 µM (active).

In the case of `O=Cc1ccsc1B(O)O`, the “activity change, negative = inhibition” value was -7.14% (inactive).

With `COc1cccc([C@@H]2Oc3ccc(OC)cc3/C(=N/O[C@@H](C)c3cn([C@H]4COC[C@H]4O)nn3)[C@@H]2O)c1`, the Potency was 3.16 µM (active).

Regarding `COC(=O)[C@@H]1C[C@@]2(O)[C@@H](O)[C@@H](O)[C@@H](O)C[C@H]2N1Cc1ccc(C)s1`, the “activity change, negative = inhibition” value was -12.2% (inactive).

For the molecule `COC(=O)[C@@H]1C[C@@]2(O)[C@H](O)[C@H](O)[C@H](O)C[C@H]2N1Cc1ccc(C)s1`, the “activity change, negative = inhibition” value is -19.8% (inactive).

Take `Cn1c(=O)c(C(=O)COC(=O)c2cc(C(F)(F)F)nc3c(C(F)(F)F)cccc23)c(N)n(Cc2ccccc2)c1=O`: the “activity change, negative = inhibition” value is -27.7% (inactive).

In the case of `COC(=O)[C@@H]1C[C@@]2(O)[C@@H](O)[C@@H](O)[C@@H](O)C[C@H]2N1Cc1ccc(N2CCOCC2)cc1`, the “activity change, negative = inhibition” value is -13.7% (inactive).

With `C#CCCCO/N=C1/C[C@@H](O)[C@@H](O)[C@@H]2[C@H]3C(=O)N(c4ccc(F)cc4F)C(=O)[C@@H]3CC[C@@H]12`, the Potency was 3.16 µM (active).

In the case of `COC(=O)[C@@H]1C[C@@]2(O)[C@H](O)[C@H](O)[C@H](O)C[C@H]2N1CC1CC1`, the “activity change, negative = inhibition” value was -14.1% (inactive).

In the case of `COC(=O)c1ccc(C23CC4(C2)[C@H](CN(Cc2ccc(-c5ccccc5)cc2)[C@@H]4c2ccccc2)C3c2ccc(Cl)nc2)cc1` (some centres undefined), the “activity change, negative = inhibition” value is -20.2% (inactive).

In the case of `CN1C[C@@H]2C(c3ccc(C(F)(F)F)cc3)C3(c4ccccc4)CC2(C3)[C@H]1c1ccccc1` (some centres undefined), the “activity change, negative = inhibition” value was -28.8% (inactive).

Regarding `N=C(N)c1ccc(N2CCN(C3CCN(CC(=O)O)CC3)CC2)cc1`, the “activity change, negative = inhibition” value is -7.22% (inactive).

With `FC(F)(F)c1ccc(C2[C@H]3CN(CC4CCCCC4)[C@H](c4ccccc4)C34CC2(c2ccccc2)C4)cc1` (some centres undefined), the “activity change, negative = inhibition” value is -40.3% (inactive).

For the molecule `Cn1c(=O)c(C(=O)COC(=O)c2cc(C(F)(F)F)nc3ccccc23)c(N)n(Cc2ccccc2)c1=O`, the “activity change, negative = inhibition” value is 2.97% (inactive).

On to `COC(=O)[C@@H]1C[C@@]2(O)[C@H](O)[C@H](O)[C@H](O)C[C@H]2N1Cc1cc(F)ccc1F`, for which the “activity change, negative = inhibition” value is -21.8% (inactive).

Take `CCC1=C2CC[C@H]3C(=O)N(C)C(=O)[C@H]3[C@H]2[C@@]2(C)C(=NCC(=O)OC)OC(=O)N2C1=O`: the “activity change, negative = inhibition” value is -23.8% (inactive).

Turning to `CCCN1[C@H](C(=O)OC)C[C@@]2(O)[C@@H](O)[C@@H](O)[C@@H](O)C[C@@H]12`, the “activity change, negative = inhibition” value was -12.3% (inactive).

In the case of `COC(=O)[C@@H]1C[C@@]2(O)[C@H](O)[C@H](O)[C@H](O)C[C@H]2N1CC1CCCCC1`, the “activity change, negative = inhibition” value was -24.4% (inactive).

With `O=C(O)c1ccc(NS(=O)(=O)c2ccsc2C(=O)O)c(O)c1`, the “activity change, negative = inhibition” value was -12.7% (inactive).

On to `CCC1=C2CC[C@H]3C(=O)NC(=O)[C@H]3[C@H]2[C@@]2(C)C(=NCCOC)OC(=O)N2C1=O`, for which the “activity change, negative = inhibition” value is -30.8% (inactive).

`N#Cc1ccc(C23CC4(C2)[C@H](CN(Cc2ccc(C(F)(F)F)cc2)[C@@H]4c2ccccc2)C3c2ccc(Cl)nc2)cc1` (some centres undefined): the “activity change, negative = inhibition” value is -22.4% (inactive).

As to `CC(C)Cn1c(N)c(C(=O)COC(=O)c2cc(C(F)(F)F)nc3ccccc23)c(=O)n(C)c1=O`, the “activity change, negative = inhibition” value was -9.49% (inactive).

For `CN(C)/C=N/c1cc(=O)n(C)c(=O)n1Cc1ccccc1`, the “activity change, negative = inhibition” value is -26.8% (inactive).

With `Cn1c(=O)c(C(=O)COC(=O)c2cc(C3CC3)nc3ccccc23)c(N)n(Cc2ccccc2)c1=O`, the “activity change, negative = inhibition” value was -15.2% (inactive).

With `CN(C)/C=N/c1cc(=O)[nH]c(=O)n1C`, the “activity change, negative = inhibition” value is 7.82% (inactive).

For `COC(=O)c1cccc(C23CC4(C2)[C@H](CN(Cc2cccnc2)[C@@H]4c2ccccc2)C3c2ccccc2)c1` (some centres undefined), the Potency was 1.58 µM (active).

As to `O=C(N[C@@H](Cc1ccccc1)C(=O)O)c1ccccc1`, the “activity change, negative = inhibition” value was -10.1% (inactive).
